{"source": "PubChem BioAssay AID686978", "about": "(National Center for Advancing Translational Sciences (NCATS), 2013)", "note": "Values joined by “and” are separate entries in the source; they are usually repeats but may differ in a detail not shown here. Identical values can stand only once. Screen size: about 420,000 compounds; about 64,000 (15%) were called active. About 27% were inconclusive and are not listed. Calls come from the whole dose curve; as a rule, active = well fitted inhibition curve with a large enough effect; inconclusive = small, poorly fitted or top-dose-only effect; inactive = flat fitted curve, though single readings scatter. Only a sample is shown. A call without a number means that no potency is given here. Potency is the fitted concentration of half-maximal effect."}
{"assay": "qHTS for Inhibitors of human tyrosyl-DNA phosphodiesterase 1 (TDP1): qHTS in cells in absence of CPT; note: nearly all actives have a fitted effect of over 55% in size", "settings": "DT40 Tdp1-/- hTDP1 cells, no CPT, ATP luminescence, 48 h; activity change, negative = growth inhibition: at 46.2 µM (top of the series)", "outline": "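Readout: luminescence from CellTiter-Glo after 30 min in the dark at RT. Cells: DT40 Tdp1-/- with stable hTDP1, 400/well. Exposure: compounds alone, ≥48 hr, 37 °C.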"}
{"smiles": "COc1ccc(C(=O)COC(=O)c2c(C)noc2C)cc1Cl", "Potency": "inactive"}
{"smiles": "O=C(NCc1ccccn1)c1cc2ccccc2oc1=O", "Potency": "inactive"}
{"smiles": "O=C(O)CCc1cccnc1", "Potency": "inactive"}
{"smiles": "O=C1N[C@H](Cc2c[nH]c3ccccc23)COC(=O)[C@H](Cc2ccc(F)cc2)C/C=C\\C[C@H]1CC(=O)N(CCO)Cc1ccccc1", "Potency": "16.4 µM (active)"}
{"smiles": "CCc1ccc(OCC(=O)OCC(=O)c2c(N)n(C)c(=O)n(C)c2=O)cc1", "Potency": "inactive"}
{"smiles": "Cc1ccc(-n2c(SCC(=O)Nc3cccc(F)c3)nc3c(oc4ccccc43)c2=O)cc1C", "Potency": "inactive"}
{"smiles": "C=CCn1c(P(C)(=O)O)nc2ccccc21", "Potency": "inactive"}
{"smiles": "COC(C)C(C(=O)OCC1=CCN2CC[C@H](O)[C@@H]12)C(C)C", "note": "(stereo not given in full)", "activity change, negative = growth inhibition": "-18.8% [at 9.04 µM] (inactive)"}
{"smiles": "CCOC(=O)c1c(SCC(=O)Nc2cccc(C)c2C)nc(=O)[nH]c1C", "Potency": "inactive"}
{"smiles": "CCCCN(C(=O)CSCc1ccc(C)cc1)c1c(N)n(Cc2ccccc2)c(=O)[nH]c1=O", "Potency": "25.9 µM (active)"}
{"smiles": "COc1ccc(C(=O)NC(=S)NNC(=O)CCc2ccccc2)cc1", "Potency": "6.51 µM (active)"}
{"smiles": "CC(C)c1ccc(Nc2ncccc2C#N)cc1", "Potency": "inactive"}
{"smiles": "C#CCCOC(=O)N1C2=NC(C(=O)OC)=C(C(=O)OC)[C@@H]3N(C)c4ccc(OC)cc4[C@]23C[C@H]1C(=O)OC", "Potency": "inactive"}
{"smiles": "NC(=O)C1(Nc2ccccc2Cl)CCCC1", "Potency": "inactive"}
{"smiles": "CCOC(=O)C1CCCN(S(=O)(=O)c2ccc3c(c2)C(C)(C)C(=O)N3C)C1", "note": "(stereo not given)", "Potency": "inactive"}
{"smiles": "CCN(CC(=O)Nc1cccc(S(=O)(=O)N2CCCCC2)c1)Cc1ccccc1", "Potency": "23.1 µM (active)"}
{"smiles": "O=C(O)c1ccc(CSc2nc3cccnc3n2Cc2cccc(F)c2)cc1", "Potency": "inactive"}
{"smiles": "CC(=O)c1ccc(NC(=O)C(C)OC(=O)c2ccc(NS(=O)(=O)c3ccc4[nH]c(=O)[nH]c4c3)cc2)cc1", "note": "(stereo not given)", "Potency": "inactive"}
{"smiles": "CC(=O)NC(Cc1c[nH]c2ccccc12)C(=O)O", "note": "(stereo not given)", "Potency": "inactive"}
{"smiles": "COc1ccc(N(C)S(=O)(=O)c2cccc3nsnc23)cc1", "Potency": "inactive"}
{"smiles": "COCCOC(=O)C1=C(C)NC(=O)NC1c1ccc(Cl)cc1", "note": "(stereo not given)", "Potency": "inactive"}
{"smiles": "CCOC(=O)c1ccccc1CN1C(=O)c2ccccc2S1(=O)=O", "Potency": "inactive"}
{"smiles": "CNCC(O)CN1CCN(c2ccccc2OC)CC1", "note": "(stereo not given)", "Potency": "inactive"}
{"smiles": "CN(c1ccccc1)S(=O)(=O)c1ccc2[nH]c(=O)[nH]c2c1", "Potency": "inactive"}
{"smiles": "CNS(=O)(=O)c1ccc(N2CCCC2=O)c([N+](=O)[O-])c1", "Potency": "inactive"}
{"smiles": "CCC1OC(C2CC2)CC2=C1C(=O)OC(C)(C)O2", "note": "(stereo not given)", "Potency": "inactive"}
{"smiles": "O=C(N/N=C/c1cccnc1)c1cc2ccccc2cc1O", "Potency": "inactive"}
{"smiles": "COc1ccc(NC(=O)Cn2c(=O)cc(C)c3c(C)nn(-c4cccc(Cl)c4C)c32)cc1OC", "Potency": "inactive"}
{"smiles": "O=C(CSc1nc(C2CC2)nc2ccccc12)Nc1cccc(O)c1", "Potency": "inactive"}
{"smiles": "COc1ccc(OC)c(-c2c(=O)n(OCc3ccccc3Br)c3ccccc3[n+]2[O-])c1", "Potency": "23.1 µM (active)"}
{"smiles": "CNS(=O)(=O)c1ccc2c(c1)[nH]c(=S)n2C", "Potency": "inactive"}
{"smiles": "Nc1nc(CSc2nnnn2-c2ccccc2)nc(Nc2ccccc2)n1", "Potency": "inactive"}
{"smiles": "O=C1C(=O)N(c2ccccc2)C(c2ccccc2)C1c1ccccc1", "note": "(stereo not given)", "Potency": "inactive"}
{"smiles": "COC(=O)COc1ccc(C2NC(=O)NC(C)=C2C(=O)NCc2ccccc2)cc1OC", "note": "(stereo not given)", "Potency": "inactive"}
{"smiles": "COc1ccc(NS(=O)(=O)c2ccc(C)c(C(=O)NNC(=O)c3csc(N4CCOCC4)n3)c2)cc1", "Potency": "inactive"}
{"smiles": "CN(C)CCCNC(=S)NCc1ccc(Cl)cc1", "Potency": "inactive"}
{"smiles": "O=C(NCCc1ccccn1)c1ccc(COc2ccccc2)o1", "Potency": "inactive"}
{"smiles": "COc1cc(C(=O)Nc2cc(C(F)(F)F)ccc2N2CCOCC2)ccc1O", "Potency": "inactive"}
{"smiles": "O=C(CSc1nnnn1-c1ccccc1)NCc1ccco1", "Potency": "inactive"}
{"smiles": "COc1ccc2oc(=O)c(C(=O)N3CCN(c4ccccc4F)CC3)cc2c1", "Potency": "inactive"}
{"smiles": "CC(=O)N1CCN(c2cccc(C)c2C)CC1", "Potency": "inactive"}
{"smiles": "CC[C@]1(O)CC2CN(CCc3c([nH]c4ccccc34)[C@@](C(=O)OC)(c3cc4c(cc3OC)N(C=O)[C@H]3[C@@](O)(C(=O)OC)[C@H](OC(C)=O)[C@]5(CC)C=CCN6CC[C@]43[C@@H]65)C2)C1", "note": "(stereo not given in full)", "Potency": "inactive"}
{"smiles": "CC(C)CCOc1ccc(C(=O)C[N+]2(C)CCOCC2)cc1", "Potency": "18.4 µM (active)"}
{"smiles": "COc1cccc(C(=O)NCCSc2ccc(Br)cc2)c1", "Potency": "inactive"}
{"smiles": "COCCNc1nc2nonc2nc1N(C)Cc1ccc(C)cc1", "Potency": "inactive"}
{"smiles": "COc1cc(C(=S)NC2CCCCC2)ccc1O", "Potency": "inactive"}
{"smiles": "N#Cc1cccc(Nc2c3c(nc4ccccc24)CCCC3)c1", "Potency": "25.9 µM (active)"}
{"smiles": "CCc1ccccc1NC(=O)CSc1nnc([C@@H](NC(=O)OC(C)(C)C)C(C)C)o1", "Potency": "inactive"}
{"smiles": "O=C(Nc1cccc(Cl)c1)c1cc([N+](=O)[O-])ccc1N1CCN(CCO)CC1", "Potency": "inactive"}
{"smiles": "CSc1ncnc2sc(C)c(C)c12", "Potency": "inactive"}
{"smiles": "O=C1OCC2=C1C(c1ccccc1)CC(=O)N2c1cccc(F)c1", "note": "(stereo not given)", "Potency": "inactive"}
{"smiles": "Cc1ccc(-c2ccc(CN3C(C(C)C)C(=O)N(Cc4cn(CCC5OCCCO5)nn4)CCS3(=O)=O)cc2)cc1", "note": "(stereo not given)", "Potency": "11.6 µM (active)"}
{"smiles": "COc1ccc(-c2cc(C(=O)Nc3sc4c(c3C(N)=O)CCCC4)no2)cc1", "Potency": "inactive"}
{"smiles": "CC(C)C(=O)Nc1ccc(C(=O)NNC(=O)c2cccs2)cc1", "Potency": "inactive"}
{"smiles": "O=[n+]1c2c(n([O-])c3cc(Br)ccc31)CCC2", "Potency": "inactive"}
{"smiles": "COc1ccc(N2CCN(CCCNC(=O)C3CCN(S(=O)(=O)N4CCOCC4)CC3)CC2)cc1", "Potency": "inactive"}
{"smiles": "CCOc1ccc(-c2cc(C(=O)N/N=C/c3ccc(O)cc3)c3ccccc3n2)cc1", "Potency": "0.651 µM (active)"}
{"smiles": "CCC(=O)/C=C1\\Sc2ccccc2N1CC", "Potency": "inactive"}
{"smiles": "Cc1sc2ccccc2c1CNC[C@H]1O[C@@H](n2ccc(=O)[nH]c2=O)[C@H](O)[C@@H]1O", "Potency": "inactive"}
{"smiles": "COC(=O)c1c(NC(=O)CCCC(=O)O)sc2c1CCCCC2", "Potency": "inactive"}
{"smiles": "CC(C)C(=O)Nc1nnc(SCC(=O)N2C(C)CCCC2C)s1", "note": "(stereo not given)", "Potency": "inactive"}
{"smiles": "Cc1ccc(C(=O)CSc2nc3ccccc3c(=O)n2N)o1", "Potency": "inactive"}
{"smiles": "O=C(CSCc1ccc([N+](=O)[O-])cc1)Nc1cccc(C(=O)Nc2ccccc2C(=O)O)c1", "Potency": "inactive"}
{"smiles": "CCOc1cc(/C=C(\\C#N)C(=O)Nc2ccccc2C)ccc1OCc1cc(=O)n2nc(CC)sc2n1", "Potency": "inactive"}
{"smiles": "Cc1onc(C(=O)NN)c1C(=O)N1CCN(C(c2ccccc2)c2ccccc2)CC1", "Potency": "inactive"}
{"smiles": "Cc1[nH]c2ccccc2c1C(=O)CN1CC(C)CC(C)C1", "note": "(stereo not given)", "Potency": "8.2 µM (active)"}
{"smiles": "COc1cc(OC)cc(C(=O)NC(C(=O)N2CCC2)C(C)C)c1", "note": "(stereo not given)", "Potency": "inactive"}
{"smiles": "COc1cccc(C(=O)Nc2nnc(S(=O)(=O)N(C)c3ccccc3)s2)c1", "Potency": "inactive"}
{"smiles": "COc1ccc(Nc2ncc(C(=O)N3CCN(c4ccccc4OC)CC3)c3ccccc23)cc1", "Potency": "25.9 µM (active) and 5.8 µM (active)"}
{"smiles": "O=C(Nc1cccc(-c2cscn2)c1)C1CCN(Cc2ccsc2)CC1", "Potency": "inactive"}
{"smiles": "Cc1ccsc1-c1nc(CSCC(=O)NCCN2CCCC2)c(C)o1", "Potency": "inactive"}
{"smiles": "Cc1nc2cc3c(cc2s1)OCO3", "Potency": "inactive"}
{"smiles": "CCCCCOc1ccc(CSC2=NCCN2)cc1[N+](=O)[O-]", "Potency": "23.1 µM (active)"}
{"smiles": "Cc1ccc(CNC(=O)CCNS(=O)(=O)c2cccc3nonc23)cc1", "Potency": "inactive"}
{"smiles": "CCc1ccc(N(CC(=O)Nc2sc3c(c2C(=O)OC)CCCC3)S(C)(=O)=O)cc1", "Potency": "23.1 µM (active)"}
{"smiles": "CCCC(=O)Nc1nc2ccc(NC(=O)c3cccnc3)cc2s1", "Potency": "9.2 µM (active)"}
{"smiles": "CC(C)CC1(C(=O)NCc2ccccn2)C=CCN1C(=O)c1ccccc1", "note": "(stereo not given)", "Potency": "inactive"}
{"smiles": "CCOc1ccc(N2CC(C(=O)NCc3ccccn3)CC2=O)cc1", "note": "(stereo not given)", "Potency": "inactive"}
{"smiles": "CCOc1nc(NCCN2CCOCC2)nc(Nc2ccc(C)cc2)n1", "Potency": "inactive"}
{"smiles": "COc1ccccc1OCCOc1ccc(/C=C2\\C(=N)N3N=C(C)SC3=NC2=O)cc1", "Potency": "inactive"}
{"smiles": "COc1ccc(S(=O)(=O)NNC(=O)Nc2ccc(C)cc2)c(OC)c1", "Potency": "inactive"}
{"smiles": "CCc1noc(C)c1C(=O)NNC(=O)c1ccc(F)cc1", "Potency": "inactive"}
{"smiles": "Cc1cccc(-n2c(O)c(C=Nc3ccccc3N)c(=O)[nH]c2=O)c1", "Potency": "inactive"}
{"smiles": "O=C(COCc1cc(-c2ccc3c(c2)OCO3)on1)N1CCN(c2cccc(Cl)c2)CC1", "Potency": "inactive"}
{"smiles": "CN1C(=O)/C(=N/OC(=O)c2ccccc2Br)c2ccccc21", "Potency": "inactive"}
{"smiles": "CCOc1ccccc1NC(=O)C1CCN(S(=O)(=O)c2c(C)nn(C)c2C)CC1", "Potency": "inactive"}
{"smiles": "C=C(C)CSc1nnc(-c2ccc(C)cc2)n1N", "Potency": "inactive"}
{"smiles": "CC1(C(=O)NCc2ccc3c(c2)OCO3)CCN1C(=O)Cc1cccs1", "note": "(stereo not given)", "Potency": "inactive"}
{"smiles": "O=C(NC1CCCCC1)C1CCCN(S(=O)(=O)c2cccs2)C1", "note": "(stereo not given)", "Potency": "inactive"}
{"smiles": "CCCOc1ccc(N2C(=O)CC(N(CCc3ccc(S(N)(=O)=O)cc3)C(C)=O)C2=O)cc1", "note": "(stereo not given)", "Potency": "inactive"}
{"smiles": "Fc1ccc(CSc2nc(NCc3ccccc3)c3ccccc3n2)cc1", "Potency": "16.4 µM (active)"}
{"smiles": "OC[C@H]1O[C@@H](c2nc(-c3nc(-c4ccc(F)cc4)no3)cs2)[C@H](O)[C@@H](O)[C@H]1O", "Potency": "inactive"}
{"smiles": "COc1ccccc1C(=O)N1C(CC(=O)Nc2ccccc2C)C(=O)NC2CCCCC21", "note": "(stereo not given)", "Potency": "inactive"}
{"smiles": "Cc1cccc(OCC(=O)N(Cc2ccc(C(C)C)cc2)Cc2ccco2)c1C", "Potency": "20.6 µM (active)"}
{"smiles": "O=C(NC(Cc1c[nH]c2ccccc12)C(=O)O)/C(=C/c1ccco1)NC(=O)c1ccccc1", "note": "(stereo not given)", "Potency": "inactive"}
{"smiles": "Fc1ccc(CNc2nc3ccccc3n3nnnc23)cc1", "Potency": "inactive"}
{"smiles": "COc1cccc(NC(=O)N2CCN(C(=O)c3nsc4ccccc34)CC2)c1", "Potency": "inactive"}
{"smiles": "CC(C)Cc1ccc(C(C)C(=N)N)cc1", "note": "(stereo not given)", "Potency": "6.51 µM (active)"}
{"smiles": "Cc1cccc(C(=O)OCC(=O)Nc2sc3c(c2C#N)CCC3)c1", "Potency": "inactive"}
{"smiles": "Cc1cc2nc(NC(=O)c3ccc(S(=O)(=O)N4CCOCC4)cc3)sc2cc1C", "Potency": "inactive"}
{"smiles": "Cn1c(NC(=O)c2ccc3c(c2)OCO3)cc(=O)n(C)c1=O", "Potency": "inactive"}
{"smiles": "CC(C)CN1CCNC(=O)C1CC(=O)N(C)CC1CCOCC1", "note": "(stereo not given)", "Potency": "inactive"}
{"smiles": "COc1ccc(/C=N/Nc2nc(-c3ccc(C)cc3)c(C#N)c(=O)[nH]2)cc1", "Potency": "inactive"}
{"smiles": "CNc1nc(-c2ccccc2)cc(-c2ccccc2)n1", "Potency": "inactive"}
{"smiles": "COc1cc2c(cc1OC)CN(C(=O)c1ccc(S(=O)(=O)N3CCCCCC3)cc1)CC2", "Potency": "14.6 µM (active)"}
